First the molecules themselves.
B1: il10ra_site1_normal_mot_HHH_b2_00984_000000042_0001_1_20_H_._HHH_b2_02613_af2_0001_0000700025_0000001_0 (protein)
chain: SSSSSTEEEIEELIKKAEEAAENGDPRKAFELLAEASRYALELGDAELLQEIWELIKKLNSSSSS
B2: il10ra_site1_sap_23_mot_HHH_b1_03574_000000194_0001_1_18_H_._HHH_b1_05868_0001_0000200012_0000002_0_0001 (protein)
chain: SSSSSDRDELYELIEEALELLARGNPEEAERVLEEARELAEELGNRVFLVVIRFLLKDIKSSSSS
B3: il10ra_site1_normal_mot_HHH_b1_05056_000000217_0001_1_20_H_._HHH_b2_04285_0001_0000100002_0000001_0 (protein)
chain: SSSSDLEEEIERLEEELREARERGDKELALQLLLRLLRLAYETRDEELLRELWEIVRKLFSSSSS
B4: il10ra_site1_normal_mot_HHH_b1_04693_000000238_0001_19_36_H_._HHH_b2_06085_af2_0001_0000700026_0000002_0 (protein)
chain: SSSSSDQELYELIRELIELLLEGDEEEIERLEEEIEKLAKELNNRVLLFVARAARRLQEKSSSSS
B5: il10ra_site1_sap_20_mot_HHH_b1_08622_000000192_0001_23_40_H_._HHH_b2_06485_0001_0000100001_0000003_0_0001_af2pred_0001 (protein)
chain: SSSSSEFEEAIKAARESIEHALRLGDDEKVEQALRLLERLARDANDEEAEKFIEEVEELLSSSSS
B6: il10ra_site1_sap_11_mot_HHH_b1_00456_000000263_0001_1_17_H_._HHH_b2_06141_0001_0000200005_0000001_0_0001_af2pred_0001 (protein)
chain: SSSSDIAERLVELALEAARLAAERGDPEAVRRALEQAEHLAKLNNNPELEEEVKELEEELSSSSS
B7: il10ra_site1_sap_15_mot_HHH_b1_00814_af2_000000078_0001_43_57_H_._HHH_b2_00250_af2_0001_0000100010_0000001_0_0001_af2pred_0001 (protein)
chain: SSSSSRSAEEAIRRLLRAAKQLEDEERLKLAIRDALAAAEFLGNEELVEELRKILEELRSSSSSS
B8: il10ra_site1_sap_28_mot_HHH_b2_01776_000000118_0001_38_52_H_._HHH_b1_02755_0001_0000100001_0000001_0_0001_af2pred_0001 (protein)
chain: SSSSDEELLEHLLRALKQVVELGDEERAKLTIKFIKRLAELHNDEEVEKRLRELEELVEELSSSS
B9: il10ra_site1_normal_mot_HHH_b1_02809_af2_000000277_0001_40_57_H_._HHH_b1_00768_af2_0001_0000200008_0000001_0 (protein)
chain: SSSSSSDANETAARLIRAAYRGDEELFEELREELEELIERYGDPRLRLALQFAEALFRELSSSSS
B10: il10ra_site1_sap_22_mot_HHH_b1_00169_000000276_0001_1_18_H_._HHH_b1_00842_0001_0000200007_0000001_0_0001 (protein)
chain: SSSSDEEREELYEILEEVIKLASEGDEEEFEELVREAEELAKELGNWVVRHVLELLRRDLSSSSS
B11: il10ra_site1_normal_mot_HHH_b2_01397_000000078_0001_23_39_H_._HHH_b2_08075_0001_0000300026_0000002_0_af2pred_0001 (protein)
chain: SSSSDERVKLTLRFAEALAKHGDRRAVELLLRAARQLAERDGDEELEELIEEVEERVRELLSSSS
B12: il10ra_site1_normal_mot_HHH_b1_05357_000000034_0001_23_39_H_._HHH_b1_03625_af2_0001_0000700020_0000001_0 (protein)
chain: SSSSSDEKEVTHILIQAYAAANHGNPEEAEELLKEAKEIAEEINNERLKLSIEKVEEILRSSSSS
B13: il10ra_site1_sap_13_mot_HHH_b2_00943_af2_000000149_0001_1_17_H_._HHH_b1_02941_af2_0001_0000200003_0000001_0_0001 (protein)
chain: SSSSDVSREAYELSRRAAELHSEGNPEEARELLEEAEELLREAGDRVILHNVEYVLELLNSSSSS
B14: il10ra_site1_sap_14_mot_HHH_eva_0266_af2_000000000_0001_3_18_H_._HHH_b1_03321_0001_0000100001_0000001_0_0001 (protein)
chain: SSSSYEELKKLIERITRALREGNREEAQELIERVEELAEERNDWSARFVARVLQEALEANSSSSS
B15: il10ra_site1_normal_mot_HHH_b2_00475_000000107_0001_44_57_H_._HHH_b2_03520_0001_0000600038_0000001_0 (protein)
chain: SSSSDEEEVSHLLFRALELLFRGDKEEAEELVEEAKEIAEESNDPELQRYVEIAEHFVKAHSSSS
B16: il10ra_site1_normal_mot_HHH_b2_08186_000000021_0001_43_56_H_._HHH_b1_00125_0001_0000100002_0000001_0 (protein)
chain: SSSSSSDLEEEIEELLEELKQISDPERFAEVARRVLRLIYELGDEELLQELWEILKRLSSSSSSS
B17: il10ra_site1_normal_mot_HHH_b1_05670_000000169_0001_1_19_H_._HHH_b2_02857_0001_0000400035_0000001_1 (protein)
chain: SSSSDEDYRRAKELIELIVELLREGNPEEAKKVLEELRELAEENNNPVLEWSVRLLEEDINSSSS
B18: il10ra_site1_sap_27_mot_HHH_b1_05870_000000031_0001_1_20_H_._HHH_b2_06019_af2_0001_0000100004_0000001_0_0001 (protein)
chain: SSSSSDIEELLREAEELAEEGDPEEAARLLLEALKLIYERQDKELLQELWEVVRRVAEISSSSSS

These entries were drawn from the full list. No count for the full screen is at hand.

il10ra, Q13651, sequence (Q13651 whole entry): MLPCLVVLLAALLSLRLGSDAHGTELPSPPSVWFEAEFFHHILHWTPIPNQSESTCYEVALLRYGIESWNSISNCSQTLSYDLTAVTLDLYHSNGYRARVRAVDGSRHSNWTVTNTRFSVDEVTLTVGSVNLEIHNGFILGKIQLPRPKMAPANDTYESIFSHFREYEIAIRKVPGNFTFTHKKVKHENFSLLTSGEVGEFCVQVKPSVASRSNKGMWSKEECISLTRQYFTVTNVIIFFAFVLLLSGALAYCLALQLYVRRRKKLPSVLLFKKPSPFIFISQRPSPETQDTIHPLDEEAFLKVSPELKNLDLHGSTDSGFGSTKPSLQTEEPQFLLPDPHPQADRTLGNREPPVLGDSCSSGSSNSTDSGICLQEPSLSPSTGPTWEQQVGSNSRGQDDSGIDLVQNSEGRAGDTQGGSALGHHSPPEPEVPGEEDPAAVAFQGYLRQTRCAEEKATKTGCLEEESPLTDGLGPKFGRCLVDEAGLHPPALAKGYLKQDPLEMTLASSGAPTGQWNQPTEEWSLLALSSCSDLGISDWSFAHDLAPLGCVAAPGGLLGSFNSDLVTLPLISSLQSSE

This assay has as its target il10ra, Q13651. Kind of assay: yeast display titration.
B1: the “apparent Kd” value is “no binding seen (inactive)”.

As for B2, the “apparent Kd” value was “no binding seen (inactive)”.

In the case of B3, the “apparent Kd” value is “no binding seen (inactive)”.

With B4, the “apparent Kd” value was “no binding seen (inactive)”.

B5: the “apparent Kd” value was “no binding seen (inactive)”.

As for B6, the “apparent Kd” value was “no binding seen (inactive)”.

Consider B7, for which the “apparent Kd” value was “no binding seen (inactive)”.

Take B8: the “apparent Kd” value is “no binding seen (inactive)”.

Take B9: the “apparent Kd” value is “no binding seen (inactive)”.

As to B10, the “apparent Kd” value is “no binding seen (inactive)”.

Turning to B11, the “apparent Kd” value is “no binding seen (inactive)”.

Regarding B12, the “apparent Kd” value is “no binding seen (inactive)”.

As for B13, the “apparent Kd” value is “no binding seen (inactive)”.

As to B14, the “apparent Kd” value was “no binding seen (inactive)”.

Regarding B15, the “apparent Kd” value is “no binding seen (inactive)”.

Consider B16, for which the “apparent Kd” value was “no binding seen (inactive)”.

Consider B17, for which the “apparent Kd” value is “no binding seen (inactive)”.

On to B18, for which the “apparent Kd” value was “no binding seen (inactive)”.

These data come from article PMC10163288.
